# From the supplement of paper PMC8728848
# Many of the other results were omitted from the sample, so the strongest signals are more common in it than they were.
# Tests used:
# Assay in all cases: glycan array binding signal (z-score within array); higher = stronger binding
# Details in all cases: glycan notation: IUPAC condensed, linker removed
# [1] = biological target: Fuc(a1-2)Gal(b1-3)GalNAc(b1-3)Gal(a1-4)Gal(b1-4)Glc
# Summary of the method: (§1)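 From the Consortium for Functional Glycomics database, 3228 arrays were curated, keeping only those whose protein sequence was available. Binding is given as a within-array Z-score averaged across arrays sharing a protein sequence and across linkers. Negative Z-scores can be read as non-binding.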
# [2] = biological target: Fuc(a1-2)Gal(b1-4)GlcNAc(b1-3)Gal(b1-4)GlcNAc(b1-3)Gal(b1-4)GlcNAc
# Summary of the method: as §1
# [3] = biological target: Fuc(a1-2)[GalNAc(a1-3)]Gal(b1-4)[Fuc(a1-3)]GlcNAc
# Summary of the method: as §1
# [4] = biological target: Fuc(a1-3)[Gal3S(b1-4)]GlcNAc
# Summary of the method: as §1
# [5] = biological target: Fuc(b1-3)GlcNAc
# Summary of the method: as §1
# [6] = biological target: Gal(a1-3)Gal
# Summary of the method: as §1
# [7] = biological target: Gal(b1-3)Gal
# Summary of the method: as §1
# [8] = biological target: Gal(b1-4)GalNAc(a1-3)[Fuc(a1-2)]Gal(b1-4)GlcNAc
# Summary of the method: as §1
# [9] = biological target: Gal(b1-4)Glc
# Summary of the method: as §1
# [10] = biological target: Gal(b1-4)Glc6S
# Summary of the method: as §1
# [11] = biological target: GlcA(b1-3)Gal
# Summary of the method: as §1
# [12] = biological target: GlcNAc(a1-6)Gal(b1-4)GlcNAc
# Summary of the method: as §1
# [13] = biological target: GlcNAc(b1-4)GlcNAc(b1-4)GlcNAc
# Summary of the method: as §1
# [14] = biological target: GlcNAc(b1-4)[GlcNAc(b1-6)]GalNAc
# Summary of the method: as §1
# [15] = biological target: GlcNAc(b1-6)GalNAc
# Summary of the method: as §1
# [16] = biological target: Man(a1-2)Man(a1-3)[Man(a1-3)[Man(a1-6)]Man(a1-6)]Man(b1-4)GlcNAc(b1-4)GlcNAc
# Summary of the method: as §1
# [17] = biological target: Man(a1-3)[Man(a1-6)]Man
# Summary of the method: as §1
# [18] = biological target: Man(a1-3)[Man(a1-6)]Man(a1-6)[Man(a1-3)]Man(b1-4)GlcNAc(b1-4)GlcNAc
# Summary of the method: as §1
# [19] = biological target: Man(a1-3)[Man(a1-6)]Man(b1-4)GlcNAc(b1-4)GlcNAc
# Summary of the method: as §1
# [20] = biological target: Neu5Ac(a2-3)Gal(b1-3)[Neu5Ac(a2-3)Gal(b1-4)]GlcNAc
# Summary of the method: as §1
# [21] = biological target: Neu5Ac(a2-3)Gal(b1-4)[Fuc(a1-3)]GlcNAc6S
# Summary of the method: as §1
binder,measurement,setting,value
"Crocus Lectin (Crocus vernus), Q9FVA1 (protein) MAKSLVLSSLLLALLLAAPLASLADNNVLLTGDVLHTDNQLSFESAAFVMQGDCNLVLYNEAGGFQSNTHGRGVGCTLRLNNFGQLEIHSANSNTPVWVSLRNGIPVRGDYAAVLGPDQHVTIYGPAIWSTPAPNRHERGATVSNIPRVRNVLFSSQVMSDNAQLATRDYSLVMRDDCNLALTKGSKTNIVWESGTSGRGQHCFMRLGHTGLIEISDDRLNTVWRSNTVGQEGDYVLILQINGQAVVYGPAVWSTASPARGGASAAL",glycan array binding signal (z-score),[1],-0.162
same,glycan array binding signal (z-score),[2],-0.146
same,glycan array binding signal (z-score),[3],-0.159
same,glycan array binding signal (z-score),[4],-0.187
same,glycan array binding signal (z-score),[5],-0.163
same,glycan array binding signal (z-score),[6],-0.177
same,glycan array binding signal (z-score),[7],-0.192
same,glycan array binding signal (z-score),[8],-0.195
same,glycan array binding signal (z-score),[9],-0.152
same,glycan array binding signal (z-score),[10],-0.165
same,glycan array binding signal (z-score),[11],-0.179
same,glycan array binding signal (z-score),[12],-0.196
same,glycan array binding signal (z-score),[13],-0.156
same,glycan array binding signal (z-score),[14],-0.187
same,glycan array binding signal (z-score),[15],-0.175
same,glycan array binding signal (z-score),[16],3.76
same,glycan array binding signal (z-score),[17],7.87
same,glycan array binding signal (z-score),[18],7.04
same,glycan array binding signal (z-score),[19],6.62
same,glycan array binding signal (z-score),[20],-0.169
same,glycan array binding signal (z-score),[21],-0.195
